About 1,300 (0.37%) of roughly 350,000 compounds were called active. Many of the other results were omitted from the sample, so actives are more common in it than they were. Values without a mark were called inactive. Rule as the data show it: active = response mostly above about 7.3% (no sharp cut-off); inactive = mostly below about 5.4%.

The nature of this assay: regulators of yeast V-ATPase proton pumping, primary screen, pHLuorin cytosolic pH fluorescence (AID 504577). Also: actives read high. The conditions noted are these: S. cerevisiae, at 10 µM, hits give high values.
Take `CCOC(=O)C(O)(c1ccc(N=Cc2ccccc2O)c(C)c1)C(F)(F)F` (stereo not given): the response was -2.77%.
Under `O=C1NC(=O)N(c2ccccc2)C(=O)/C1=C/c1ccc([N+](=O)[O-])s1` stands 102% (active); under `CNC(=O)N(C)c1nnc(C(C)(C)C)s1`, 2.46%.
Under `Cc1ccc(-n2c(C)cc(/C=C3\C(=O)NC(=O)N(C)C3=O)c2C)cc1C` stands -0.72%; under `COc1ccc(N2C(=O)/C(=C/c3ccco3)C(=O)NC2=S)cc1`, 8.65%; under `CN1CCC[C@@H]1CCO[C@](C)(c1ccccc1)c1ccc(Cl)cc1`, -5.35%.
Under `CC(=O)Nc1ccc(C(=O)C(Cc2ccccc2)N(C)C)cc1` (stereo not given) stands 8.72% (active); under `COc1cccc(N2C(=O)NC(=O)/C(=C\c3ccc([N+](=O)[O-])s3)C2=O)c1`, 125% (active).
In the case of `CCN(CC)C(=O)c1ccc(NC(=O)c2sccc2-c2ccccc2)cc1`, the response is -3.45%.
Under `Cc1c(C(=O)O)cccc1-n1c(C)cc(/C=C2\C(=O)NC(=O)N(c3ccc4c(c3)OCO4)C2=O)c1C` stands -0.49%.
Take `Cc1nc2nc(C)c(CCC(=O)N3CCC4(CC3)OCCO4)c(C)n2n1`: the response is -4.03%.
In the case of `Cc1ccccc1N1C(=O)NC(=O)/C(=C\c2cc(C)n(C)c2C)C1=O`, the response was 13.8% (active).
Under `CC(=O)N(C1=NCCCS1)c1ccccc1F` stands 0.19%; under `O=C1NC(=O)N(c2ccc(F)cc2)C(=O)/C1=C/c1ccc2c(c1)CCCN2Cc1ccccc1`, 1.07%; under `CC12CCC(O)CC1CCC1C2CCC2(C)C(C(=O)CC(O)C(F)(F)F)CCC12` (stereo not given), 5.09%.
For the compound `CCCC(C)n1[nH]c(=O)c2c1NC(=O)CSC2c1ccc(OC)c(OC)c1` (stereo not given), the response was 1.43%.
`O=C(COC(=O)Cc1ccccc1)Nc1ccc(F)cc1`: the response is -1.24%.
With `N=c1ccccn1Cc1ccccc1`, the response is -1.95%.
In the case of `COc1ccc(Br)cc1CNCCc1cccc(Cl)c1`, the response was 1.48%.
Under `O=c1[nH]c(CN2CC=C(c3ccccc3)CC2)nc2scc(-c3cccs3)c12` stands -2.27%.

Values taken from PubChem BioAssay AID504577 (NMMLSC, 2011).
